{"source": "the supplement of paper PMC10037445", "key": {"[1]": {"system": "RAW-Dual", "experiment": "IRF Lucia reporter activity, fold change vs agonist alone; cytotoxicity flag (confluency mask): not cytotoxic; higher = enhanced IRF activity", "method_in_brief": "(§1)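 Cytotoxic wells were those whose IncuCyte confluency was below 70% of agonist controls in both mask sets. The cells were RAW-Dual macrophages at 50,000 cells/well in DMEM on 384-well plates, dosed with 50 nL of library stock by pin tool, stimulated with a PRR agonist 1 h later, and kept at 37 °C, 5% CO2 for 20 hours. IRF and NF-κB reporter activity, as fold change over agonist-alone wells, came from supernatant read by QuantiLuc luminescence and QuantiBlue absorbance, respectively.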"}, "[2]": {"system": "RAW-Dual", "experiment": "IRF Lucia reporter activity, fold change vs agonist alone; higher = enhanced IRF activity", "settings": "agonist: MPLA (TLR4) […]", "method_in_brief": "as §1"}, "[3]": {"system": "RAW-Dual", "experiment": "IRF Lucia reporter activity, fold change vs agonist alone; cytotoxicity flag (confluency mask): cytotoxic (confluency <70% of control); higher = enhanced IRF activity", "method_in_brief": "as §1"}, "[4]": {"settings": "agonist: 3'3'-cGAMP (STING) 10 ug/mL"}, "[5]": {"settings": "library stock concentration (final ~1000-fold dilution): 10 mM, cytotoxicity flag (confluency mask): not cytotoxic"}, "[6]": {"settings": "library stock concentration (final ~1000-fold dilution): 10 mM, cytotoxicity flag (confluency mask): cytotoxic (confluency <70% of control)"}}, "note": "Whole data set: some 2,900 compounds, median “IRF Lucia reporter activity, fold change vs agonist alone” near 0.9, cut for the highest 2% near 2.8. The list comes from a sample in which the highest values are over-represented; it also holds similar structures and randomly drawn compounds."}
{"compound": "CCCc1cc(C)[nH]c(=O)c1CNC(=O)c1cc(-c2ccc(N3CCN(C)CC3)nc2)nc2c1cnn2C(C)C", "note": "(library stock concentration (final ~1000-fold dilution): 10 mM)", "values": [{"measurement": "IRF Lucia reporter activity", "setting": "[1]; [4]", "result": 0.763}, {"measurement": "IRF Lucia reporter activity", "setting": "[1]; agonist: LPS (TLR4) 0.1 ug/mL", "result": 1.35}]}
{"compound": "CCN(C)S(=O)(=O)Nc1ccc(F)c(C(=O)c2c[nH]c3ncc(-c4cnc(C5CC5)nc4)cc23)c1F", "note": "(library stock concentration (final ~1000-fold dilution): 10 mM)", "values": [{"measurement": "IRF Lucia reporter activity", "setting": "[1]; [4]", "result": 0.0563}, {"measurement": "IRF Lucia reporter activity", "setting": "[1]; agonist: LPS (TLR4) 0.1 ug/mL", "result": 0.409}]}
{"compound": "Cc1ccc2c(=O)c3cccc(CC(=O)O)c3oc2c1C", "note": "(library stock concentration (final ~1000-fold dilution): 10 mM)", "values": [{"measurement": "IRF Lucia reporter activity", "setting": "[1]; [4]", "result": 1.08}, {"measurement": "IRF Lucia reporter activity", "setting": "[1]; agonist: LPS (TLR4) 0.1 ug/mL", "result": 6.08}]}
{"compound": "Cc1c(-c2ccccc2)oc2c(C(=O)OCCN3CCCCC3)cccc2c1=O.Cl", "values": [{"measurement": "IRF Lucia reporter activity", "setting": "[2]; library stock concentration (final ~1000-fold dilution): 10 mM water, cytotoxicity flag (confluency mask): not cytotoxic", "result": 1.29}]}
{"compound": "Cc1ccc2c(=O)c3cccc(CC(=O)O)c3oc2c1C", "values": [{"measurement": "IRF Lucia reporter activity", "setting": "[2]; [5]", "result": 0.965}]}
{"compound": "Cc1c(-c2ccccc2)oc2c(C(=O)OCCN3CCCCC3)cccc2c1=O.Cl", "note": "(library stock concentration (final ~1000-fold dilution): 10 mM water)", "values": [{"measurement": "IRF Lucia reporter activity", "setting": "[1]; [4]", "result": 1.09}, {"measurement": "IRF Lucia reporter activity", "setting": "[1]; agonist: LPS (TLR4) 0.1 ug/mL", "result": 0.892}]}
{"compound": "CCC(=O)N1CCC(Nc2ncnc3c2CN(c2cnc(OC)c(C(F)(F)F)c2)CC3)C1", "note": "(configuration not stated) (library stock concentration (final ~1000-fold dilution): 10 mM)", "values": [{"measurement": "IRF Lucia reporter activity", "setting": "[1]; [4]", "result": 0.908}, {"measurement": "IRF Lucia reporter activity", "setting": "[1]; agonist: LPS (TLR4) 0.1 ug/mL", "result": 0.847}]}
{"compound": "CCC1(O)C(=O)OCc2c1cc1n(c2=O)Cc2cc3cc(O)ccc3nc2-1", "note": "(configuration not stated) (library stock concentration (final ~1000-fold dilution): 10 mM)", "values": [{"measurement": "IRF Lucia reporter activity", "setting": "[1]; [4]", "result": 0.975}, {"measurement": "IRF Lucia reporter activity", "setting": "[1]; agonist: LPS (TLR4) 0.1 ug/mL", "result": 0.604}, {"measurement": "IRF Lucia reporter activity", "setting": "[3]; [4]", "result": 2.36}, {"measurement": "IRF Lucia reporter activity", "setting": "[3]; agonist: LPS (TLR4) 0.1 ug/mL", "result": 1.76}]}
{"compound": "CCc1c2c(nc3ccc(O)cc13)-c1cc3c(c(=O)n1C2)COC(=O)C3(O)CC", "note": "(configuration not stated) (library stock concentration (final ~1000-fold dilution): 10 mM)", "values": [{"measurement": "IRF Lucia reporter activity", "setting": "[1]; [4]", "result": 1.24}, {"measurement": "IRF Lucia reporter activity", "setting": "[1]; agonist: LPS (TLR4) 0.1 ug/mL", "result": 1.29}]}
{"compound": "CCC1(O)C(=O)OCc2c1cc1n(c2=O)Cc2cc3c(CN(C)C)c(O)ccc3nc2-1", "note": "(configuration not stated) (library stock concentration (final ~1000-fold dilution): 10 mM)", "values": [{"measurement": "IRF Lucia reporter activity", "setting": "[1]; [4]", "result": 2.77}, {"measurement": "IRF Lucia reporter activity", "setting": "[1]; agonist: LPS (TLR4) 0.1 ug/mL", "result": 3.25}]}
{"compound": "CCc1c2c(nc3ccc(OC(=O)N4CCC(N5CCCCC5)CC4)cc13)-c1cc3c(c(=O)n1C2)COC(=O)C3(O)CC.Cl.O.O.O", "note": "(configuration not stated) (library stock concentration (final ~1000-fold dilution): 10 mM)", "values": [{"measurement": "IRF Lucia reporter activity", "setting": "[1]; [4]", "result": 0.87}, {"measurement": "IRF Lucia reporter activity", "setting": "[1]; agonist: LPS (TLR4) 0.1 ug/mL", "result": 1.1}]}
{"compound": "CCc1c2c(nc3ccc(O)cc13)-c1cc3c(c(=O)n1C2)COC(=O)C3(O)CC", "note": "(configuration not stated)", "values": [{"measurement": "IRF Lucia reporter activity", "setting": "[2]; [5]", "result": 1.65}]}
{"compound": "CCc1c2c(nc3ccc(OC(=O)N4CCC(N5CCCCC5)CC4)cc13)-c1cc3c(c(=O)n1C2)COC(=O)C3(O)CC.Cl.O.O.O", "note": "(configuration not stated)", "values": [{"measurement": "IRF Lucia reporter activity", "setting": "[2]; [5]", "result": 1.15}]}
{"compound": "CCC1(O)C(=O)OCc2c1cc1n(c2=O)Cc2cc3cc(O)ccc3nc2-1", "note": "(configuration not stated)", "values": [{"measurement": "IRF Lucia reporter activity", "setting": "[2]; [6]", "result": 2.58}, {"measurement": "IRF Lucia reporter activity", "setting": "[2]; [5]", "result": 1.03}]}
{"compound": "CCC1(O)C(=O)OCc2c1cc1n(c2=O)Cc2cc3c(CN(C)C)c(O)ccc3nc2-1.Cl", "note": "(configuration not stated) (library stock concentration (final ~1000-fold dilution): 10 mM)", "values": [{"measurement": "IRF Lucia reporter activity", "setting": "[3]; [4]", "result": 2.13}, {"measurement": "IRF Lucia reporter activity", "setting": "[3]; agonist: LPS (TLR4) 0.1 ug/mL", "result": 2.49}]}
{"compound": "CCC1(O)C(=O)OCc2c1cc1n(c2=O)Cc2cc3c(CN(C)C)c(O)ccc3nc2-1.Cl", "note": "(configuration not stated)", "values": [{"measurement": "IRF Lucia reporter activity", "setting": "[2]; [6]", "result": 3.1}]}
{"compound": "COc1ccc2cc1Oc1ccc(cc1)CC1c3cc(c(OC)cc3CCN1C)Oc1c(OC)c(OC)cc3c1C(C2)N(C)CC3", "note": "(configuration not stated) (library stock concentration (final ~1000-fold dilution): 10 mM)", "values": [{"measurement": "IRF Lucia reporter activity", "setting": "[1]; [4]", "result": 1.01}, {"measurement": "IRF Lucia reporter activity", "setting": "[1]; agonist: LPS (TLR4) 0.1 ug/mL", "result": 0.352}]}
{"compound": "COc1ccc2cc1Oc1ccc(cc1)CC1c3cc(c(OC)cc3CCN1C)Oc1c(OC)c(OC)cc3c1C(C2)N(C)CC3", "note": "(configuration not stated)", "values": [{"measurement": "IRF Lucia reporter activity", "setting": "[2]; [5]", "result": 1.07}]}
{"compound": "Cn1c(=O)cc(N2CCCC(N)C2)n(Cc2cc(F)ccc2C#N)c1=O.O=C(O)CCC(=O)O", "note": "(configuration not stated) (library stock concentration (final ~1000-fold dilution): 10 mM)", "values": [{"measurement": "IRF Lucia reporter activity", "setting": "[1]; [4]", "result": 1.04}, {"measurement": "IRF Lucia reporter activity", "setting": "[1]; agonist: LPS (TLR4) 0.1 ug/mL", "result": 1.26}]}
{"compound": "Cn1c(=O)cc(N2CCCC(N)C2)n(Cc2cc(F)ccc2C#N)c1=O.O=C(O)CCC(=O)O", "note": "(configuration not stated)", "values": [{"measurement": "IRF Lucia reporter activity", "setting": "[2]; [5]", "result": 1.13}]}
{"compound": "CCC(C)CC(C)CCCCCCCCC(=O)NC1CC(O)C(NCCN)NC(=O)C2C(O)CCN2C(=O)C(C(O)CCN)NC(=O)C(C(O)C(O)c2ccc(O)cc2)NC(=O)C2CC(O)CN2C(=O)C(C(C)O)NC1=O", "note": "(configuration not stated) (library stock concentration (final ~1000-fold dilution): 10 mM water)", "values": [{"measurement": "IRF Lucia reporter activity", "setting": "[1]; [4]", "result": 0.923}, {"measurement": "IRF Lucia reporter activity", "setting": "[1]; agonist: LPS (TLR4) 0.1 ug/mL", "result": 0.909}]}
